In publication PMC9911399, “Two distinct binding modes provide the RNA-binding protein RbFox with extraordinary sequence specificity”:
Numbering of substitutions follows the chain as printed; changes in the protein carry UniProt numbers. The full ranking holds about 16,000 sequences; the median of “ka relative to ugcaugu” is about 0.096, and the highest 2% start at about 0.35. Shown is part of a subset that was picked to be rich in the highest values.

T1: RBFOX1 RRM RbFoxmut (Fox-RRM*) (Homo sapiens, UniProt Q9NWB1 109-208, R118D;E147R;N151S;E152T)
T1 sequence: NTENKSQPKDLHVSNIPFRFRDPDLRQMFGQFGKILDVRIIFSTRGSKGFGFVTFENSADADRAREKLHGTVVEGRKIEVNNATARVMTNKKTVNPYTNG

B1: CAAGCAG (DNA:RNA)
RNA: GGGAGACCGGAAUUCAGAUUGUCCCAAGCAGUUAAAUCCCGUCGUAGCCACCA
DNA 1: CAATCTGAATTCCGGTCTCCC
DNA 2: TGGTGGCTACGACGGGATT
B2: CACGUCU (DNA:RNA)
RNA: B1 RNA with A27C, C29U, A30C, G31U
DNA 1: CAATCTGAATTCCGGTCTCCC
DNA 2: TGGTGGCTACGACGGGATT
B3: CUGGAGA (DNA:RNA)
RNA: B1 RNA with A26U, A27G, C29A, A30G, G31A
DNA 1: CAATCTGAATTCCGGTCTCCC
DNA 2: TGGTGGCTACGACGGGATT
B4: CUGGAUG (DNA:RNA)
RNA: B1 RNA with A26U, A27G, C29A, A30U
DNA 1: CAATCTGAATTCCGGTCTCCC
DNA 2: TGGTGGCTACGACGGGATT
B5: UGGAUGU (DNA:RNA)
RNA: GGGAGACCGGAAUUCAGAUUGUCCUGGAUGUUUAAAUCCCGUCGUAGCCACCA
DNA 1: CAATCTGAATTCCGGTCTCCC
DNA 2: TGGTGGCTACGACGGGATT
B6: UGCGAUG (DNA:RNA)
RNA: B1 RNA with C25U, A26G, A27C, C29A, A30U
DNA 1: CAATCTGAATTCCGGTCTCCC
DNA 2: TGGTGGCTACGACGGGATT
B7: UGGAUUU (DNA:RNA)
RNA: B5 RNA with G30U
DNA 1: CAATCTGAATTCCGGTCTCCC
DNA 2: TGGTGGCTACGACGGGATT
B8: UGCGCGA (DNA:RNA)
RNA: B5 RNA with G27C, A28G, U29C, U31A
DNA 1: CAATCTGAATTCCGGTCTCCC
DNA 2: TGGTGGCTACGACGGGATT
B9: UGGGAGA (DNA:RNA)
RNA: B5 RNA with A28G, U29A, U31A
DNA 1: CAATCTGAATTCCGGTCTCCC
DNA 2: TGGTGGCTACGACGGGATT
B10: UGCGAUC (DNA:RNA)
RNA: B5 RNA with G27C, A28G, U29A, G30U, U31C
DNA 1: CAATCTGAATTCCGGTCTCCC
DNA 2: TGGTGGCTACGACGGGATT
B11: UGGGAUG (DNA:RNA)
RNA: B5 RNA with A28G, U29A, G30U, U31G
DNA 1: CAATCTGAATTCCGGTCTCCC
DNA 2: TGGTGGCTACGACGGGATT
B12: CCCUGGA (DNA:RNA)
RNA: B1 RNA with A26C, A27C, G28U, C29G, A30G, G31A
DNA 1: CAATCTGAATTCCGGTCTCCC
DNA 2: TGGTGGCTACGACGGGATT
B13: CGGAUGU (DNA:RNA)
RNA: B5 RNA with U25C
DNA 1: CAATCTGAATTCCGGTCTCCC
DNA 2: TGGTGGCTACGACGGGATT
B14: UGGGGGA (DNA:RNA)
RNA: B5 RNA with A28G, U29G, U31A
DNA 1: CAATCTGAATTCCGGTCTCCC
DNA 2: TGGTGGCTACGACGGGATT
B15: UAACCGA (DNA:RNA)
RNA: B1 RNA with C25U, G28C, A30G, G31A
DNA 1: CAATCTGAATTCCGGTCTCCC
DNA 2: TGGTGGCTACGACGGGATT
B16: UGACGUC (DNA:RNA)
RNA: B5 RNA with G27A, A28C, U29G, G30U, U31C
DNA 1: CAATCTGAATTCCGGTCTCCC
DNA 2: TGGTGGCTACGACGGGATT
B17: UGGUAGU (DNA:RNA)
RNA: B5 RNA with A28U, U29A
DNA 1: CAATCTGAATTCCGGTCTCCC
DNA 2: TGGTGGCTACGACGGGATT
B18: UGCCGUU (DNA:RNA)
RNA: B5 RNA with G27C, A28C, U29G, G30U
DNA 1: CAATCTGAATTCCGGTCTCCC
DNA 2: TGGTGGCTACGACGGGATT
B19: CCAUGGC (DNA:RNA)
RNA: B1 RNA with A26C, G28U, C29G, A30G, G31C
DNA 1: CAATCTGAATTCCGGTCTCCC
DNA 2: TGGTGGCTACGACGGGATT
B20: AUCUUAC (DNA:RNA)
RNA: B1 RNA with C25A, A26U, A27C, G28U, C29U, G31C
DNA 1: CAATCTGAATTCCGGTCTCCC
DNA 2: TGGTGGCTACGACGGGATT
B21: UGAGAUG (DNA:RNA)
RNA: B1 RNA with C25U, A26G, C29A, A30U
DNA 1: CAATCTGAATTCCGGTCTCCC
DNA 2: TGGTGGCTACGACGGGATT
B22: UGAUGUC (DNA:RNA)
RNA: B5 RNA with G27A, A28U, U29G, G30U, U31C
DNA 1: CAATCTGAATTCCGGTCTCCC
DNA 2: TGGTGGCTACGACGGGATT
B23: UGAUGUG (DNA:RNA)
RNA: B1 RNA with C25U, A26G, G28U, C29G, A30U
DNA 1: CAATCTGAATTCCGGTCTCCC
DNA 2: TGGTGGCTACGACGGGATT
B24: AACUUAC (DNA:RNA)
RNA: B1 RNA with C25A, A27C, G28U, C29U, G31C
DNA 1: CAATCTGAATTCCGGTCTCCC
DNA 2: TGGTGGCTACGACGGGATT
B25: GCAUUGA (DNA:RNA)
RNA: B5 RNA with U25G, G26C, G27A, A28U, U31A
DNA 1: CAATCTGAATTCCGGTCTCCC
DNA 2: TGGTGGCTACGACGGGATT
B26: GUAUGAC (DNA:RNA)
RNA: B1 RNA with C25G, A26U, G28U, C29G, G31C
DNA 1: CAATCTGAATTCCGGTCTCCC
DNA 2: TGGTGGCTACGACGGGATT
B27: GCCAUGA (DNA:RNA)
RNA: B5 RNA with U25G, G26C, G27C, U31A
DNA 1: CAATCTGAATTCCGGTCTCCC
DNA 2: TGGTGGCTACGACGGGATT
B28: GCAUGAC (DNA:RNA)
RNA: B1 RNA with C25G, A26C, G28U, C29G, G31C
DNA 1: CAATCTGAATTCCGGTCTCCC
DNA 2: TGGTGGCTACGACGGGATT
B29: GGCAUGA (DNA:RNA)
RNA: B5 RNA with U25G, G27C, U31A
DNA 1: CAATCTGAATTCCGGTCTCCC
DNA 2: TGGTGGCTACGACGGGATT
B30: GCAUGAG (DNA:RNA)
RNA: B1 RNA with C25G, A26C, G28U, C29G
DNA 1: CAATCTGAATTCCGGTCTCCC
DNA 2: TGGTGGCTACGACGGGATT
B31: GGAUGAC (DNA:RNA)
RNA: B1 RNA with C25G, A26G, G28U, C29G, G31C
DNA 1: CAATCTGAATTCCGGTCTCCC
DNA 2: TGGTGGCTACGACGGGATT
B32: GGCAUAA (DNA:RNA)
RNA: B5 RNA with U25G, G27C, G30A, U31A
DNA 1: CAATCTGAATTCCGGTCTCCC
DNA 2: TGGTGGCTACGACGGGATT
B33: CGCAUGA (DNA:RNA)
RNA: B5 RNA with U25C, G27C, U31A
DNA 1: CAATCTGAATTCCGGTCTCCC
DNA 2: TGGTGGCTACGACGGGATT
B34: GCAGGAG (DNA:RNA)
RNA: B1 RNA with C25G, A26C, C29G
DNA 1: CAATCTGAATTCCGGTCTCCC
DNA 2: TGGTGGCTACGACGGGATT
B35: GUCAUGA (DNA:RNA)
RNA: B5 RNA with U25G, G26U, G27C, U31A
DNA 1: CAATCTGAATTCCGGTCTCCC
DNA 2: TGGTGGCTACGACGGGATT
B36: AUGAGAG (DNA:RNA)
RNA: B1 RNA with C25A, A26U, A27G, G28A, C29G
DNA 1: CAATCTGAATTCCGGTCTCCC
DNA 2: TGGTGGCTACGACGGGATT

What follows are binders tested against T1, RBFOX1 RRM RbFoxmut (Fox-RRM*) (assay: EMSA; HiTS-Eq, 1 nM pool, 10 min; buffer printed only for the single-RNA assays: 10 mM Tris pH 7.5, 150 mM NaCl, 3.4 mM EDTA, 0.001% NP-40, 30 C). Settings: tags: His6 N-terminal (pET28a); label: 5' 32P.
Method in brief: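 These values rest on relative association constants, computed from read-count changes of each RNA species versus the control reaction and normalised to the cognate motif. Reads came from free RNA recovered by 8% native PAGE after purified RbFox RRM (wild type or mutant) at increasing concentrations was equilibrated for 10 min in 50 µL with 1 nM of a 5′-radiolabelled pool with 7 randomized nucleotides and DNA-annealed flanks.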

Binder | binding signal
B1 | 0.0856 KA relative to UGCAUGU
B2 | 0.0849 KA relative to UGCAUGU
B3 | 0.0675 KA relative to UGCAUGU
B4 | 0.646 KA relative to UGCAUGU
B5 | 0.756 KA relative to UGCAUGU
B6 | 0.493 KA relative to UGCAUGU
B7 | 0.0654 KA relative to UGCAUGU
B8 | 0.0898 KA relative to UGCAUGU
B9 | 0.137 KA relative to UGCAUGU
B10 | 0.286 KA relative to UGCAUGU
B11 | 0.691 KA relative to UGCAUGU
B12 | 0.0858 KA relative to UGCAUGU
B13 | 0.281 KA relative to UGCAUGU
B14 | 0.102 KA relative to UGCAUGU
B15 | 0.0866 KA relative to UGCAUGU
B16 | 0.0923 KA relative to UGCAUGU
B17 | 0.163 KA relative to UGCAUGU
B18 | 0.113 KA relative to UGCAUGU

Binder | binding signal
B19 | 0.0829 KA relative to UGCAUGU
B20 | 0.12 KA relative to UGCAUGU
B21 | 0.429 KA relative to UGCAUGU
B22 | 0.207 KA relative to UGCAUGU
B23 | 0.184 KA relative to UGCAUGU
B24 | 0.0902 KA relative to UGCAUGU
B25 | 0.178 KA relative to UGCAUGU
B26 | 0.219 KA relative to UGCAUGU
B27 | 0.134 KA relative to UGCAUGU
B28 | 0.603 KA relative to UGCAUGU
B29 | 0.624 KA relative to UGCAUGU
B30 | 0.771 KA relative to UGCAUGU
B31 | 0.124 KA relative to UGCAUGU
B32 | 0.117 KA relative to UGCAUGU
B33 | 0.871 KA relative to UGCAUGU
B34 | 0.0994 KA relative to UGCAUGU
B35 | 0.2 KA relative to UGCAUGU
B36 | 0.16 KA relative to UGCAUGU
